# Source: PubChem BioAssay AID1645886 (National Center for Advancing Translational Sciences (NCATS), 2021)
# The whole screen tested about 16,000 compounds, of which about 260 (1.6%) were called active. Not shown: some 14% with an inconclusive outcome. The call rests on the fitted dose curve; in most records, active means well fitted inhibition curve with a large enough effect; inconclusive means small, poorly fitted or top-dose-only effect; inactive means no such curve, though single readings can be large or run the other way. This excerpt belongs to a sample that is enriched for actives.
# Biological target: Rap guanine nucleotide exchange factor 4 (Homo sapiens) (UniProt Q8WZA2)
# Sequence (Q8WZA2 whole entry, looked up): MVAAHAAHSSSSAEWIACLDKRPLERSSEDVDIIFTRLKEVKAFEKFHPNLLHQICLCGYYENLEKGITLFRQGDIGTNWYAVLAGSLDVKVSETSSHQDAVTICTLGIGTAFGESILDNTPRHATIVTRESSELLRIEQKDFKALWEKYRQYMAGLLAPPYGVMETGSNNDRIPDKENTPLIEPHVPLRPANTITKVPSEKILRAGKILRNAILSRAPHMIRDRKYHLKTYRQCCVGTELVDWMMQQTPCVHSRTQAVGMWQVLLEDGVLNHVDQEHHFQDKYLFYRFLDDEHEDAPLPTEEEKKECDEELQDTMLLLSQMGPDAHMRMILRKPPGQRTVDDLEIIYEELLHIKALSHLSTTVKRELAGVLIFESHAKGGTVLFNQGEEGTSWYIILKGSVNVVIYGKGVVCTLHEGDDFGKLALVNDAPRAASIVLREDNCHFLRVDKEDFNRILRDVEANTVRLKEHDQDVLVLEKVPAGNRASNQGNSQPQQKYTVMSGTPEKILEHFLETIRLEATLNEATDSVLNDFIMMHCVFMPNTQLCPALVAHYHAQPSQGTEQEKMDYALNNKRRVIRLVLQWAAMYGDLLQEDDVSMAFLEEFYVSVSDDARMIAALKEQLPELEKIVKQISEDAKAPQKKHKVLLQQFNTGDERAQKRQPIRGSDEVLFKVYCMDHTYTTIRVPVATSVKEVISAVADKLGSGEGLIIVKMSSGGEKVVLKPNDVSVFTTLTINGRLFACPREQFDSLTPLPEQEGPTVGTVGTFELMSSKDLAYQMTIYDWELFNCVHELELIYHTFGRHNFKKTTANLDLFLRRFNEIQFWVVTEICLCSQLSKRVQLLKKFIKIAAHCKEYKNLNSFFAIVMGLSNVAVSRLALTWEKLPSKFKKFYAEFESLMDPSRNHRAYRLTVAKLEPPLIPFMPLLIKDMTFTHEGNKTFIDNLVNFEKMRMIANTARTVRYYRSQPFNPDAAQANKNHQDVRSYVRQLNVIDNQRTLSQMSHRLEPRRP
# Test: Validation qHTS for antagonist of cAMP-regulated guanine nucleotide exchange factor 4 (EPAC2); further: nearly all actives have a fitted effect of over 40% in size
# Details: EPAC2 Rap1B BODIPY-GDP exchange, fluorescence; series mostly up to 112 µM; activity, negative = inhibition: at the top concentration
# Description: Principle Investigator: Xiaodong Cheng Ph.D. The University of Texas Medical Branch, […], TX MLPCN Grant: NS066510 In multi-cellular eukaryotic organisms, the effects of cAMP are transduced by two ubiquitously-expressed intracellular cAMP receptors, the classic protein kinase A/cAMP-dependent protein kinase (PKA/cAPK) and the more recently discovered exchange protein directly activated by cAMP/cAMP-regulated guanine nucleotide exchange factor (EPAC/cAMP-GEF). Both PKA and EPAC are ubiquitously expressed in all tissues, and an increase in intracellular cAMP levels will lead to the activation of both PKA and EPAC. Therefore, careful dissections of the individual role and relative contribution of EPAC and PKA within the overall cAMP signaling in various model systems are critical for further elucidating the mechanism of cAMP signaling. To date no EPAC-specific antagonists and agonist, as well as isoform-specific agonists have been reported, and developing EPAC-specific pharmacological probes to determine the physiological functions that EPAC play in the overall cAMP-mediated signaling remains a major challenge within the research field. Furthermore, identified regulators of EPAC may lead to new mechanism-based therapeutic strategies specifically targeting the EPAC / cAMP-signaling components as EPAC has been implicated to play important roles in major human pathological conditions such as diabetes, heart disease, and cancer. This qHTS will be used to screen the Molecular Libraries Small Molecule Repository (MLSMR) as a concentration-titration series using the NCGC unique quantitative screening (qHTS) platform to find activators for EPAC1. In addition, this assay will also be used as a counterscreen for the EPAC2 qHTS. This fluorescent based assay is developed and validated for EPAC1 that measures exchange using EPAC effector Rap1 complex with BODIPY-GDP, a GDP analog with a tethered fluorophores. Activators are identified by monitoring the change in fluorescence signal as the exchanged free BODIPY-GDP has a reduced fluorescence compared to Rap1-bound BODIPY-GDP. Increase in signal (activation) is the desired outcome for the EPAC1 agonist while no activity in this assay is desired for the EPAC2 agonist counterscreen. Reference: [1] de Rooij, J., Zwartkruis, F. J., Verheijen, M. H., Cool, R. H., Nijman, S. M., Wittinghofer, A., and Bos, J.L. (1998) Nature 396, 474-477.
# Briefly, three uL of reagents (100 nM EPAC2, 250 nM RAP1B-BODIPY-GDP, 50 uM GDP) were dispensed into a 1536-well Greiner black solid-bottom medium binding assay plate. Controls and test compounds (23 nL) were transferred to the plate via a Kalypsys pin tool equipped with a 1536-pin array. The plates were centrifuged at 1,000 rpm for 15 seconds followed by 5 minute incubation at room temperature. The assay plates were read at 5 minute intervals for 30 minutes in the ViewLux plate reader using 480nm excitation and 540nm emission filters. The results were normalized to the agonist positive control of 6.5 mM cAMP.
# Potency means the concentration at half of the fitted maximal effect.
Structure (SMILES),"activity, negative = inhibition",Potency
Cn1c(=O)c(-c2ccccc2)nc2cnc(N3CCNCC3)nc21,-20.6% (inactive),
C/C(Nc1ccc2oc(=O)ccc2c1)=C1/C(=O)CC2[C@@H]1C2(C)C (stereo not given in full),25% (inactive),
COc1ccccc1-c1ccc(C(=O)N(C)C(C)c2ccon2)c(N2CCN(c3ccccc3F)CC2)n1 (stereo not given),-16.9% (inactive),
CC(C)(C)c1ccc(C(=O)C[N+]2(C)CCCc3ccccc32)cc1 (stereo not given),-5.47% (inactive),
Cc1c(O)cc(O)c2c(=O)c(-c3ccc(O)cc3)coc12,-5.64% (inactive),
COCC1CCCN(Cc2ccc3c(c2)CN(C(=O)c2ccnn2C)CCO3)C1 (stereo not given),-1.55% (inactive),
CCNc1ncc2ncc(=O)n(CCc3ccccc3)c2n1,-6.79% (inactive),
NNc1nnc(NN)c2ccccc12,18.8% (inactive),
CC(=O)O[C@H]1CC[C@@]2(C)C(=CC[C@@H]3[C@@H]2CC[C@]2(C)C(c4cccnc4)=CC[C@@H]32)C1,-10.2% (inactive),
CC(=O)/C(C)=N\O,-20.3% (inactive),
CCC(C)[C@@H](N)C(=O)O (stereo not given in full),,inactive
O=C1C(c2ccccn2)=[N+]([O-])c2ccccc21,-5.15% (inactive),
CCCC1C(=O)N2C(N(C)C)=Nc3ccc(C)cc3N2C1=O (stereo not given),-16.8% [at 56.6 µM] (inactive),
CO/N=C(\C(=O)N[C@@H]1C(=O)N2C(C(=O)O)=CCS[C@H]12)c1csc(N)n1,-6.32% (inactive),
COc1ccc(CCCOC(Cn2ccnc2)c2ccc(OC)cc2)cc1 (stereo not given),,inactive
COC(=O)N1CCC2(CCCN(c3ccncc3)C2)CC1,1.24% (inactive),
O=C(c1cccc(F)c1)N1CCC2(CC1)CCN(c1ccccc1)CC2,-18.3% (inactive),
Cc1cc(-c2ccnc(-n3ncc(C(=O)NCCc4ccncc4)c3C)n2)c(C)s1,-15.8% (inactive),
COc1ccc(CN2[C@@H](CC(=O)O)c3cc(F)ccc3S2(=O)=O)cc1,-3.22% (inactive),
CCOC(=O)N1CCN(Cc2ccc3c(c2)CN(C(=O)c2cccc(-n4cccn4)c2)CCO3)CC1,-2.38% (inactive),
O=C(Nc1cccc(F)c1)N1CC2(CCN(C(=O)c3csnn3)CC2)C1,-28.5% (inactive),
Cc1nc2cnc(Nc3ccccc3)nc2n(C[C@H]2CCCO2)c1=O,-3.7% (inactive),

Structure (SMILES),"activity, negative = inhibition",Potency
COc1ccc(C(=O)N2CCC[C@@]3(CCN(C(=O)NC(C)C)C3)C2)cc1,-25.3% (inactive),
N#C/C(=C\c1ccc(O)c(O)c1)C(=O)NCc1ccccc1,-21.8% (inactive),
CC(=O)N1CCC2(CCCN(Cc3ccc(C#N)cc3)C2)CC1,-15.4% (inactive),
O=S(O)CNc1ccc(S(=O)(=O)c2ccc(NCS(=O)O)cc2)cc1,-29.8% (inactive),
CN(C)c1ccc(/C=C/c2c3ccccc3nc3ccccc23)cc1,-10.7% (inactive),
Cc1ncc2c(c1CNS(=O)(=O)N(C)C)CCN(C(=O)c1ccccc1F)C2,-14.3% (inactive),
O=C(O)CCCc1ccccc1,-0.0958% (inactive),
COc1ccccc1CNc1ccnc(-c2c(C)noc2C)n1,-31.5% (inactive),
COC(=O)CC1C(C)(C)C(OC(C)=O)C2CC3=C4CC(=O)OC(c5ccoc5)[C@]4(C)CCC3[C@@]1(C)C2=O (stereo not given in full),-17% (inactive),
CC1(C)C=CC(=O)[C@]2(C)C1CC(=O)[C@]1(C)C2CC[C@@]2(C)C(c3ccoc3)OC(=O)C3OC321 (stereo not given in full),-12.9% (inactive),
N#Cc1ccc(CN2CCCC3(CCN(C(=O)c4ccco4)CC3)C2)cc1,-18.6% (inactive),
c1ccc(CN2CCN(Cc3ccc4c(c3)CN(Cc3c[nH]c5ccccc35)CCO4)CC2)nc1,1.14% (inactive),
Cc1nc2cnc(N3CCNCC3)nc2n(Cc2ccc(F)cc2)c1=O,-4.79% (inactive),
COc1ccc(-c2nc3cnc(N(C)C)nc3n(Cc3cccs3)c2=O)cc1,3.28% (inactive),
COc1cccc(Cn2c(=O)c(-c3ccccc3)nc3cnc(OC)nc32)c1,-28.4% (inactive),
Cc1cnc(-n2ncc(C(=O)N3CCN(C(C)C)CC3)c2-c2ccco2)nc1-c1ccc(F)cc1,3.02% (inactive),
Cc1cnc(CNc2nc(-c3cccnc3)nc3ccccc23)cn1,-10.5% (inactive),
O=C(c1csnn1)N1CCC[C@@]2(CCN(Cc3nccs3)C2)C1,-18.4% (inactive),
O=C1CCN(Cc2ccc(-c3ccccc3)cc2)CCN1Cc1ccccn1,-9.29% (inactive),
CC1O[C@@H](Oc2c(-c3ccc(O)c(O)c3)oc3cc(O)cc(O)c3c2=O)C(O)C(O)C1O (stereo not given in full),-13% (inactive),
COc1ccc(-n2c(=O)c(-c3cn(C)c4ccccc34)nc3cnc(OC)nc32)cc1,-21.3% (inactive),
COc1cccc(CN2CCC3(CC2)c2ccccc2[C@@H](NC(=O)c2ccccc2OC)[C@@H]3O)c1,-1.55% (inactive),

Structure (SMILES),"activity, negative = inhibition",Potency
CCn1ccnc1C[C@@H]1COc2ccccc2O1,,20 µM (active)
Cc1oc(-c2cccc(NC(=O)c3ccccc3)c2)nc1CNC(=O)c1cnc2ccccn2c1=O,-3.94% (inactive),
O=C(Oc1cc(OC(=O)c2ccccc2)c2c(c1)OC(c1ccc(OC(=O)c3ccccc3)c(OC(=O)c3ccccc3)c1)[C@@H](OC(=O)c1ccccc1)C2)c1ccccc1 (stereo not given in full),-3.26% (inactive),
CCC1(C2CCN(Cc3cccnc3)CC2)NC(=O)N(CC2COc3ccccc3O2)C1=O (stereo not given),-20.3% (inactive),
C=C1O[C@@](CO)(n2cnc3c(N)ncnc32)[C@H](O)[C@@H]1O,-13% [at 151 µM] (inactive),
CN(C)c1ccc(-c2nc(NCCN3CCOCC3)c3ccccc3n2)cc1,-15% (inactive),
COc1ccc2[nH]cc(CCNc3ncnc4ccc(-c5ccc(C(=O)N(C)C)cc5)cc34)c2c1,-29.6% (inactive),
CC(C)=CCN1CCC2(CCc3ccccc32)CC1,4.49% (inactive),
Cc1ccc(-c2ncc(Cl)cc2-c2ccc(S(C)(=O)=O)cc2)cn1,-7.74% (inactive),
C/C=C(/C)C(=O)OC1Cc2c(ccc3ccc(=O)oc23)OC1(C)C (stereo not given),-12.9% (inactive),
Cc1c(O)cc2c(c1C)O[C@](C)(CCC[C@H](C)CCC[C@H](C)CCCC(C)C)CC2,-45.9% (inactive),
Cc1cc(C)cc(CN2CCc3nnc(C(NS(C)(=O)=O)C(C)C)n3CC2)c1 (stereo not given),-17.4% (inactive),
CN1CCC(=O)N([C@H](CO)Cc2ccccc2)CC1,1.88% (inactive),
Cc1ccc(-c2nn(CC(C)(C)C)c3ncnc(N)c23)cc1,-16.1% (inactive),
CCOC(=O)N1CCC(N2CCOc3ccc(CN4CCC(O)(c5cccnc5)CC4)cc3C2)CC1,,79.4 µM (active)
CS(=O)(=O)N1CCC2(CC1)CN(Cc1cc(C(F)(F)F)cc(C(F)(F)F)c1)C2,-30.3% (inactive),
C=C(C)C1CC=C(CO)CC1 (stereo not given),-12.9% (inactive),
CCC1(C2CCN(C(=O)c3cccc(F)c3F)CC2)NC(=O)N(CCc2scnc2C)C1=O (stereo not given),16.6% (inactive),
c1ccc(CNc2ncncc2-c2cccnc2)cc1,-8.54% (inactive),
CC1(C)O[C@@H]2C[C@@H]3[C@H]4C[C@@H](F)C5=CC(=O)C=C[C@]5(C)[C@@]4(F)[C@@H](O)C[C@]3(C)[C@]2(C(=O)CO)O1,-4.16% (inactive),
CC(C)=CCC/C(C)=C/CC/C(C)=C/CC/C(C)=C/CO,,inactive
